# From the supplement of paper PMC6522484
# ± gives the standard deviation of the averaged measurements.
# What was measured:
# [1] = system: DLD1; assay: cell viability (CellTiter-Glo) relative to plate median (fraction of plate median); higher = more viable cells; settings: 5 µM; treatment time 24 h; reporter: 7TFP
# In short: (§1)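 For this screen, colorectal cancer cell lines carrying stable lentiviral TCF/Wnt firefly luciferase reporters, either 7TFP or TCF4/Wnt, were seeded into 384-well plates. A day's wait of 24 h preceded addition of library compounds at a final 5 µM, which stayed on the cells for 24 h. Firefly luciferase or CellTiterGlo luminescence, read on parallel plates, was normalised to the plate median per well, and the reported value is the mean of two independent replicates.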
# [2] = system: HCT116; assay: as above; settings: 5 µM; treatment time 24 h; reporter: TCF4/Wnt
# In short: as §1
# [3] = system: SW480; assay: as above; settings: 5 µM; treatment time 24 h; reporter: 7TFP
# In short: as §1
# [4] = system: DLD1; assay: TCF/Wnt firefly luciferase reporter signal relative to plate median (fraction of plate median); higher = higher Wnt reporter signal; settings: 5 µM; treatment time 24 h; reporter: 7TFP
# In short: as §1
# [5] = system: SW480; assay: as above; settings: 5 µM; treatment time 24 h; reporter: 7TFP
# In short: as §1
# [6] = system: DLD1; assay: cell viability (CellTiter-Glo) relative to plate median (fraction of plate median); higher = more viable cells; settings: 10 µM, treatment time 24 h
# In short: (§2)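 Colorectal cancer cell lines stably transduced with lentiviral TCF/Wnt firefly luciferase reporters (7TFP or TCF4/Wnt) were seeded in 384-well plates. 24 h later they received kinase inhibitor library compounds at a final 10 µM for 24 h. Parallel plates were read for firefly luciferase or CellTiterGlo luminescence on a Tecan F500 reader. Each well's signal was normalised to the plate median (webcellHTS2, additive, no log transformation), and the mean of two independent replicates is reported.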
# [7] = system: HCT116; assay: as above; settings: 10 µM; treatment time 24 h; reporter: TCF4/Wnt
# In short: as §2
# [8] = system: SW480; assay: as above; settings: 10 µM; treatment time 24 h; reporter: 7TFP
# In short: as §2
# [9] = system: DLD1; assay: TCF/Wnt firefly luciferase reporter signal relative to plate median (fraction of plate median); higher = higher Wnt reporter signal; settings: 10 µM, treatment time 24 h
# In short: as §2
# [10] = system: HCT116; assay: as above; settings: 10 µM; treatment time 24 h; reporter: TCF4/Wnt
# In short: as §2
# [11] = system: SW480; assay: as above; settings: 10 µM; treatment time 24 h; reporter: 7TFP
# In short: as §2
compound,measurement,setting,value
c1ccc([C@H]2CN3CCSC3=N2)cc1,cell viability,[1],1.01
same,cell viability,[2],0.943 ± 0.11
same,cell viability,[3],1.02 ± 0.048
same,TCF/Wnt firefly luciferase reporter signal,[4],0.943 ± 0.043
same,TCF/Wnt firefly luciferase reporter signal,[5],0.947 ± 0.066
COc1ccc(C(=O)CC(=O)c2ccc(C(C)(C)C)cc2)cc1,cell viability,[1],0.879 ± 0.2
same,cell viability,[2],0.904 ± 0.032
same,cell viability,[3],1.01 ± 0.021
same,TCF/Wnt firefly luciferase reporter signal,[4],1 ± 0.098
same,TCF/Wnt firefly luciferase reporter signal,[5],1.04 ± 0.18
CC(C)(C)NC[C@H](O)c1ccc(O)c(CO)c1,cell viability,[1],1.01 ± 0.13
same,cell viability,[2],0.93 ± 0.061
same,cell viability,[3],0.972 ± 0.069
same,TCF/Wnt firefly luciferase reporter signal,[4],1.02
same,TCF/Wnt firefly luciferase reporter signal,[5],1.07 ± 0.092
C[C@H]1CC[C@@H](C(C)(C)O)CC2=C1CC[C@@H]2C,cell viability,[1],0.964 ± 0.079
same,cell viability,[2],1.025 ± 0.0071
same,cell viability,[3],0.9715 ± 0.0078
same,TCF/Wnt firefly luciferase reporter signal,[4],0.907 ± 0.11
same,TCF/Wnt firefly luciferase reporter signal,[5],0.86 ± 0.016
C=C1C(N)CC2CC1C2(C)C (stereo not drawn) [3-AMINO-beta-PINENE],cell viability,[1],0.974 ± 0.093
same,cell viability,[2],0.9965 ± 0.005
same,cell viability,[3],0.918 ± 0.024
same,TCF/Wnt firefly luciferase reporter signal,[4],0.893 ± 0.0071
same,TCF/Wnt firefly luciferase reporter signal,[5],0.888 ± 0.016
COC1=CC(=O)C[C@@H](C)[C@]12Oc1c(Cl)c(OC)cc(OC)c1C2=O,cell viability,[1],0.937 ± 0.055
same,cell viability,[2],1.02 ± 0.057
same,cell viability,[3],0.865 ± 0.038
same,TCF/Wnt firefly luciferase reporter signal,[4],0.929 ± 0.094
same,TCF/Wnt firefly luciferase reporter signal,[5],0.89 ± 0.17
Cc1cc(Nc2cc(N3CCN(C)CC3)nc(/C=C/c3ccccc3)n2)n[nH]1,cell viability,[6]; reporter: 7TFP,0.88 ± 0.03
same,cell viability,[6]; reporter: TCF4/Wnt,0.942 ± 0.061
same,cell viability,[7],0.678 ± 0.019
same,cell viability,[8],0.9085 ± 0.0035
same,TCF/Wnt firefly luciferase reporter signal,[9]; reporter: 7TFP,1.06 ± 0.11
same,TCF/Wnt firefly luciferase reporter signal,[9]; reporter: TCF4/Wnt,1.01 ± 0.21
same,TCF/Wnt firefly luciferase reporter signal,[10],1.23 ± 0.33
same,TCF/Wnt firefly luciferase reporter signal,[11],0.687 ± 0.28
CCc1cn([C@H]2C[C@H](O)[C@@H](CO)O2)c(=O)[nH]c1=O,cell viability,[1],0.9885 ± 0.0021
same,cell viability,[2],0.968 ± 0.073
same,cell viability,[3],1.01 ± 0.023
same,TCF/Wnt firefly luciferase reporter signal,[4],1.03 ± 0.14
same,TCF/Wnt firefly luciferase reporter signal,[5],1.08 ± 0.085
O=c1[nH]cnc2c1ncn2[C@@H]1O[C@H](CO)[C@@H](O)[C@H]1O [Inosin],cell viability,[1],0.943 ± 0.12
same,cell viability,[2],0.91 ± 0.15
same,cell viability,[3],0.971 ± 0.013
same,TCF/Wnt firefly luciferase reporter signal,[4],0.67 ± 0.24
same,TCF/Wnt firefly luciferase reporter signal,[5],0.999 ± 0.13
CC1=NN(c2ccccc2)C(=O)C1,cell viability,[1],1.03 ± 0.054
same,cell viability,[2],0.921 ± 0.021
same,cell viability,[3],1.03 ± 0.06
same,TCF/Wnt firefly luciferase reporter signal,[4],0.979 ± 0.14
same,TCF/Wnt firefly luciferase reporter signal,[5],1.01 ± 0.025
Cc1ccc(C(=O)Nc2ccc(CN3CCN(C)CC3)c(C(F)(F)F)c2)cc1C#Cc1cnc2cccnn12,cell viability,[6]; reporter: 7TFP,0.835 ± 0.055
same,cell viability,[6]; reporter: TCF4/Wnt,0.8 ± 0.0099
same,cell viability,[7],0.631 ± 0.14
same,cell viability,[8],1.01 ± 0.16
same,TCF/Wnt firefly luciferase reporter signal,[9]; reporter: 7TFP,0.285 ± 0.064
same,TCF/Wnt firefly luciferase reporter signal,[9]; reporter: TCF4/Wnt,0.466 ± 0.0028
same,TCF/Wnt firefly luciferase reporter signal,[10],0.292 ± 0.12
same,TCF/Wnt firefly luciferase reporter signal,[11],0.668 ± 0.098
CCOC(=O)CCCCCCCCCCCCC1C=CCC1 (stereo unspecified),cell viability,[1],0.9375 ± 0.005
same,cell viability,[2],0.949 ± 0.07
same,cell viability,[3],0.965 ± 0.05
same,TCF/Wnt firefly luciferase reporter signal,[4],0.869 ± 0.034
same,TCF/Wnt firefly luciferase reporter signal,[5],0.873 ± 0.073
CC(=O)Oc1ccc2c(c1C(C)C)CCC1C(C)(C)CCC[C@]21C (stereo partly specified),cell viability,[1],1.18 ± 0.22
same,cell viability,[2],1.15 ± 0.071
same,cell viability,[3],1.05 ± 0.05
same,TCF/Wnt firefly luciferase reporter signal,[4],0.98 ± 0.11
same,TCF/Wnt firefly luciferase reporter signal,[5],0.962 ± 0.047
COc1cc2ncnc(Nc3ccc(O)c(Br)c3)c2cc1OC,cell viability,[6]; reporter: 7TFP,1.04 ± 0.13
same,cell viability,[6]; reporter: TCF4/Wnt,0.98 ± 0.029
same,cell viability,[7],1.13 ± 0.28
same,cell viability,[8],1.01
same,TCF/Wnt firefly luciferase reporter signal,[9]; reporter: 7TFP,1.11 ± 0.021
same,TCF/Wnt firefly luciferase reporter signal,[9]; reporter: TCF4/Wnt,0.832 ± 0.11
same,TCF/Wnt firefly luciferase reporter signal,[10],1.11 ± 0.17
same,TCF/Wnt firefly luciferase reporter signal,[11],1.17 ± 0.014
CN(C)Cc1cccc(N=C(c2ccccc2)c2c(O)[nH]c3cc(C(=O)N(C)C)ccc23)c1,cell viability,[6]; reporter: 7TFP,1.13 ± 0.057
same,cell viability,[6]; reporter: TCF4/Wnt,0.947 ± 0.0014
same,cell viability,[7],1.13 ± 0.099
same,cell viability,[8],1.19 ± 0.035
same,TCF/Wnt firefly luciferase reporter signal,[9]; reporter: 7TFP,0.966 ± 0.12
same,TCF/Wnt firefly luciferase reporter signal,[9]; reporter: TCF4/Wnt,0.85 ± 0.061
same,TCF/Wnt firefly luciferase reporter signal,[10],1.11 ± 0.16
same,TCF/Wnt firefly luciferase reporter signal,[11],1.11 ± 0.014
COc1cc(Nc2ncc3c(n2)-c2ccc(Cl)cc2C(c2c(F)cccc2OC)=NC3)ccc1C(=O)O [MLN8237 (Alisertib)],cell viability,[6]; reporter: 7TFP,0.987 ± 0.047
same,cell viability,[6]; reporter: TCF4/Wnt,0.95 ± 0.067
same,cell viability,[7],0.954 ± 0.12
same,cell viability,[8],0.943 ± 0.014
same,TCF/Wnt firefly luciferase reporter signal,[9]; reporter: 7TFP,1.08 ± 0.014
same,TCF/Wnt firefly luciferase reporter signal,[9]; reporter: TCF4/Wnt,1.16 ± 0.16
same,TCF/Wnt firefly luciferase reporter signal,[10],1.01 ± 0.12
same,TCF/Wnt firefly luciferase reporter signal,[11],0.974 ± 0.066
O=c1cc(N2CCOCC2)oc2c(-c3cccc4c3sc3ccccc34)cccc12,cell viability,[6]; reporter: 7TFP,1.01 ± 0.083
same,cell viability,[6]; reporter: TCF4/Wnt,0.964 ± 0.052
same,cell viability,[7],1 ± 0.094
same,cell viability,[8],1.04 ± 0.014
same,TCF/Wnt firefly luciferase reporter signal,[9]; reporter: 7TFP,1.19 ± 0.064
same,TCF/Wnt firefly luciferase reporter signal,[9]; reporter: TCF4/Wnt,1.16 ± 0.17
same,TCF/Wnt firefly luciferase reporter signal,[10],1.73 ± 0.64
same,TCF/Wnt firefly luciferase reporter signal,[11],1.1 ± 0.042
"COC(=O)C[C@H]1C(C)(C)C2(O)OC34CC2C(=O)[C@]1(C)C3CC[C@]1(C)C4=CC(=O)O[C@H]1c1ccoc1 (stereo partly drawn) [8beta-HYDROXYCARAPIN, 3,8-HEMIACETAL]",cell viability,[1],1.02 ± 0.014
same,cell viability,[2],1.07 ± 0.11
same,cell viability,[3],0.9895 ± 0.0092
same,TCF/Wnt firefly luciferase reporter signal,[4],0.866 ± 0.067
same,TCF/Wnt firefly luciferase reporter signal,[5],0.816 ± 0.019
COC(=O)CCCOc1ccc(Cl)cc1Cl,cell viability,[1],0.984 ± 0.093
same,cell viability,[2],1.02 ± 0.11
same,cell viability,[3],0.965 ± 0.05
same,TCF/Wnt firefly luciferase reporter signal,[4],1.1 ± 0.099
same,TCF/Wnt firefly luciferase reporter signal,[5],0.9 ± 0.23
CCOC(=O)[N-]c1c[n+](N2CCOCC2)no1,cell viability,[1],1.065 ± 0.0071
same,cell viability,[2],1.01 ± 0.089
same,cell viability,[3],1.02 ± 0.035
same,TCF/Wnt firefly luciferase reporter signal,[4],0.984 ± 0.037
same,TCF/Wnt firefly luciferase reporter signal,[5],1.11 ± 0.078
Cc1ccc2c(Cl)cc(Cl)c(O)c2n1,cell viability,[1],1.01 ± 0.021
same,cell viability,[2],1.01 ± 0.15
same,cell viability,[3],1.07
same,TCF/Wnt firefly luciferase reporter signal,[4],1.06 ± 0.22
same,TCF/Wnt firefly luciferase reporter signal,[5],1.04 ± 0.067
CCCC(CCC)C(=O)O,cell viability,[1],1.03 ± 0.045
same,cell viability,[2],1.09 ± 0.035
same,cell viability,[3],0.973 ± 0.052
same,TCF/Wnt firefly luciferase reporter signal,[4],1.115 ± 0.0071
same,TCF/Wnt firefly luciferase reporter signal,[5],1.06 ± 0.078
CC(C)c1cnn2c(NCc3ccccc3)cc(NCCCCCCN)nc12,cell viability,[6]; reporter: 7TFP,1 ± 0.067
same,cell viability,[6]; reporter: TCF4/Wnt,0.969 ± 0.073
same,cell viability,[7],1 ± 0.055
same,cell viability,[8],0.921 ± 0.041
same,TCF/Wnt firefly luciferase reporter signal,[9]; reporter: 7TFP,1.27 ± 0.11
same,TCF/Wnt firefly luciferase reporter signal,[9]; reporter: TCF4/Wnt,1.52 ± 0.028
same,TCF/Wnt firefly luciferase reporter signal,[10],0.988 ± 0.14
same,TCF/Wnt firefly luciferase reporter signal,[11],1.2 ± 0.17
CCN(CC)CCOCCOC(=O)C1(c2ccccc2)CCCC1,cell viability,[1],1.03 ± 0.13
same,cell viability,[2],0.887 ± 0.1
same,cell viability,[3],0.916 ± 0.013
same,TCF/Wnt firefly luciferase reporter signal,[4],1.12 ± 0.16
same,TCF/Wnt firefly luciferase reporter signal,[5],1.04 ± 0.028
CCN(CCO)CCCC(C)Nc1ccnc2cc(Cl)ccc12 (stereo unspecified),cell viability,[1],1.05 ± 0.097
same,cell viability,[2],0.998 ± 0.1
same,cell viability,[3],0.986 ± 0.0057
same,TCF/Wnt firefly luciferase reporter signal,[4],1.02 ± 0.076
same,TCF/Wnt firefly luciferase reporter signal,[5],1.045 ± 0.0071
